What all share (test): DAPPL (digital affinity profiling via proximity ligation, sequencing); 10 mM Tris-HCl pH 7.5, 50 mM NaCl, 1 mM DTT, 4% glycerol, room temperature, 30 min; GST-TFs on glutathione beads, 16-mer random dsDNA library, 0.1% formaldehyde crosslink after washing; high values mean tight binding
Common to all, as to settings: protein: recombinant; tags: N-terminal GST; dsDNA, one strand shown

One assay addresses T1, FLI1 (Homo sapiens, UniProt Q01543 1-452).
T1 sequence: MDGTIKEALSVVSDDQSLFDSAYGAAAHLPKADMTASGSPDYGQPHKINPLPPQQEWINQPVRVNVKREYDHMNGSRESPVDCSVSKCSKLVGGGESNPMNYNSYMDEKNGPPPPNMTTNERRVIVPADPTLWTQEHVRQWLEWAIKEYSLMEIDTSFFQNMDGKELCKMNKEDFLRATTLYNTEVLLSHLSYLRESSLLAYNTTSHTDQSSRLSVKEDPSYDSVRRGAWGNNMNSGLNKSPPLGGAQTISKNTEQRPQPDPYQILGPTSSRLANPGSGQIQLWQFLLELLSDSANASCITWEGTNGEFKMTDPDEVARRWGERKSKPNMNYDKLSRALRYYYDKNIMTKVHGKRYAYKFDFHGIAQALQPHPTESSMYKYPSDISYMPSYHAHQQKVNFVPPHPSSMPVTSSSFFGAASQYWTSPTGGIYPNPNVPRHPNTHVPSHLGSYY
The gist of the method:
(§1)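 In yeast, human transcription factors were expressed with a GST fusion, then pulled down on glutathione beads and given DNA barcodes. Pooled with a tag-only sample, they were exposed to 200 nmole of a 16-mer random double-stranded DNA library (Tris/NaCl/DTT/glycerol buffer, room temperature, 30 min), washed, crosslinked with 0.1% formaldehyde, proximity-ligated using BsaI/T4 ligase for 1 h at 37 °C, PCR-amplified and read on an Illumina NextSeq500. Each hexamer's frequency of reads for a factor, divided by the matching frequency for the tag-only sample, gives the binding signal.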

The target in another assay is T2, ELK1 (Homo sapiens, UniProt P19419 1-428).
T2 sequence: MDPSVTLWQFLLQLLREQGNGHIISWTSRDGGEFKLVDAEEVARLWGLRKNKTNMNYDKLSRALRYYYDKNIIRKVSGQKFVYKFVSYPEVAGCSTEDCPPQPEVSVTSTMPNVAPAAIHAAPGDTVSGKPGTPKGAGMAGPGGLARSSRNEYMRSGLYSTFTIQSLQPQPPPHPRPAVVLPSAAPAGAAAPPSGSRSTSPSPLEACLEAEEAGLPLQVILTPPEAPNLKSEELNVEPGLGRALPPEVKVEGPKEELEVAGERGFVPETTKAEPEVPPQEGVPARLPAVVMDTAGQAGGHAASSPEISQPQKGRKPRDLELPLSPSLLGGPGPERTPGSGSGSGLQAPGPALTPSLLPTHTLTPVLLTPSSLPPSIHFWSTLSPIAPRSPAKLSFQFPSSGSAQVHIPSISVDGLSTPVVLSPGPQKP
The gist of the method:
as §1

For the next assay, the target named is T3, GABPA (Homo sapiens, UniProt Q06546 1-454).
T3 sequence: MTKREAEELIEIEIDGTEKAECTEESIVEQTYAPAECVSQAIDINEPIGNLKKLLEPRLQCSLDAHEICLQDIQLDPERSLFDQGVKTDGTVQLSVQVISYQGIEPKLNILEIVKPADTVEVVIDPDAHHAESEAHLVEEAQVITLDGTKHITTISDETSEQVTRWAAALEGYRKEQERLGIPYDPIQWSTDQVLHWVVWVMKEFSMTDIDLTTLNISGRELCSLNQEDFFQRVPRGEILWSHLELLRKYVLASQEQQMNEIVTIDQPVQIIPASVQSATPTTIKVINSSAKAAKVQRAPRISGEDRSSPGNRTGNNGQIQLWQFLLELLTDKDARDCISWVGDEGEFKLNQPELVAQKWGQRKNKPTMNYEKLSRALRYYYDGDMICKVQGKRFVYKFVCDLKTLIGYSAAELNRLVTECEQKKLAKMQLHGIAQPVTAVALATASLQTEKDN
A digest of the protocol: as §1

Another assay concerns the target T4, ERG (Homo sapiens, UniProt P11308 1-479).
T4 sequence: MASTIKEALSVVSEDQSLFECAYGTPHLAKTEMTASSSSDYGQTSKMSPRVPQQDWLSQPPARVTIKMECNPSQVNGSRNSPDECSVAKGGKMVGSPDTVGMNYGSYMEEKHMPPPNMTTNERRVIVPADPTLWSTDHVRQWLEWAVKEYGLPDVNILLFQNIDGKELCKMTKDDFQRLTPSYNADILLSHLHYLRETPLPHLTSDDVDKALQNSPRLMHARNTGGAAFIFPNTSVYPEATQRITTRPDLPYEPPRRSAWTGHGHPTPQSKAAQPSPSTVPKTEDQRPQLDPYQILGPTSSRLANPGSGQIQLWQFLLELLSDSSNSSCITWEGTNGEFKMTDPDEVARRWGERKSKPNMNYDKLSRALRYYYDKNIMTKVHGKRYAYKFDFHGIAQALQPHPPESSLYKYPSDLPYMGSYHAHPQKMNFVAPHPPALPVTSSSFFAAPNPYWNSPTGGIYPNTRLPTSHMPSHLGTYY
The gist of the method: as §1

Another assay concerns the target ELF1 (Homo sapiens, UniProt P32519 1-619). A digest of the protocol:
as §1

The target in another assay is T5, EHF (Homo sapiens, UniProt Q9NZC4 1-300).
T5 sequence: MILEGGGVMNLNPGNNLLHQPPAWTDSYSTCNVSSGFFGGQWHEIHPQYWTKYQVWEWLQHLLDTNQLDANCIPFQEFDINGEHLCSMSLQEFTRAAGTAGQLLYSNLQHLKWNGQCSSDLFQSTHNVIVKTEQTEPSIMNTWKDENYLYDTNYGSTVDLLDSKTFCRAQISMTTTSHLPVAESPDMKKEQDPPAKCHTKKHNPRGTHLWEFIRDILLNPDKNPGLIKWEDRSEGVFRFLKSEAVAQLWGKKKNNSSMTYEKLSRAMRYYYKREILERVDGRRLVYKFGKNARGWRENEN
The gist of the method:
as §1

In the next assay the target is SPI1 (Homo sapiens, UniProt P17947 1-270). The gist of the method:
as §1

Another assay addresses SPIB (Homo sapiens, UniProt Q01892 1-262). A digest of the protocol: as §1
In the next assay the target is T6, ELK3 (Homo sapiens, UniProt P41970 1-407).
T6 sequence: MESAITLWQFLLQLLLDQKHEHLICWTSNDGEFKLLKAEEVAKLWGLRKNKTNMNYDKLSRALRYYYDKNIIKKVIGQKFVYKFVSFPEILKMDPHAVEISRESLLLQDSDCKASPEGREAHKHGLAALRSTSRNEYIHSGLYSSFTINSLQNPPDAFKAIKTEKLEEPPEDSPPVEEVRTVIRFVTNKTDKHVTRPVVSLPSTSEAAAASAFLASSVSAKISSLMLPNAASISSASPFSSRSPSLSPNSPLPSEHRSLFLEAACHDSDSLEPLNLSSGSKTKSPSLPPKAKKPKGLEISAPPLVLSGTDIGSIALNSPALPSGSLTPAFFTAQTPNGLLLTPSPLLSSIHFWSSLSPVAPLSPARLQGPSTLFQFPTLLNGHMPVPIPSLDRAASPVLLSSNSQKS
A digest of the protocol: as §1

Chain of ELF1 (P32519 whole entry): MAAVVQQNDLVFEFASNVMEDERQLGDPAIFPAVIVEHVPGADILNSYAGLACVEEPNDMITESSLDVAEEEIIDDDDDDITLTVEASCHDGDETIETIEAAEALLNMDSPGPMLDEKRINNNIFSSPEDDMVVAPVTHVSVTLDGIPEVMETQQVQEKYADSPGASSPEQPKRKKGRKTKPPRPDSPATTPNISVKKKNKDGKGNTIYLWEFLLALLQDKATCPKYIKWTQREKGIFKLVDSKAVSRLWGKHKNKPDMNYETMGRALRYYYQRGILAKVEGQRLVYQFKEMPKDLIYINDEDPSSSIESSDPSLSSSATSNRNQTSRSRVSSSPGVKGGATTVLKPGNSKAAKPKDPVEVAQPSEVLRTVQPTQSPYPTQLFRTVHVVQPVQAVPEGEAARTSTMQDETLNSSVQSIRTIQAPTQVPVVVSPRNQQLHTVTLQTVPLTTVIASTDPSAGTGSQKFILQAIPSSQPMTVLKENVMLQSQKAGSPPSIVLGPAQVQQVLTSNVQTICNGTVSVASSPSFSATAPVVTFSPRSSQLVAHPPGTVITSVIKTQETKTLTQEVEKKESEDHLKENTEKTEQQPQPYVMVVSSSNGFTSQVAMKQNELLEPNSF
Chain of SPIB (Q01892 whole entry): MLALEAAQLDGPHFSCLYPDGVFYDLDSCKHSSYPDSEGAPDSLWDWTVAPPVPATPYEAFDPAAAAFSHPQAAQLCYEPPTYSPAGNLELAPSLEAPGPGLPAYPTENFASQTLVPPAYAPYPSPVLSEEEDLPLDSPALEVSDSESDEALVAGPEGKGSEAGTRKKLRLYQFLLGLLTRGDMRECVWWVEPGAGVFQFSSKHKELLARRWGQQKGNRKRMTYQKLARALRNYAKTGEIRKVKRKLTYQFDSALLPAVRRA

Regarding TAAACA, the binding signal in the assay with FLI1 is 1.19 fold enrichment (6-mer frequency, TF over GST control); with ELK1 it was 1.2 fold enrichment (6-mer frequency, TF over GST control); in the assay with GABPA it was 1.19 fold enrichment (6-mer frequency, TF over GST control); with ERG, 1.21 fold enrichment (6-mer frequency, TF over GST control); with ELF1 it was 1.22 fold enrichment (6-mer frequency, TF over GST control); in the assay with EHF, 1.2 fold enrichment (6-mer frequency, TF over GST control). For the same sequence, the binding signal with SPI1 is 1.21 fold enrichment (6-mer frequency, TF over GST control); in the assay with SPIB, 1.16 fold enrichment (6-mer frequency, TF over GST control); with ELK3, 1.23 fold enrichment (6-mer frequency, TF over GST control).

These data come from article PMC7862700, “An all-to-all approach to the identification of sequence-specific readers for epigenetic DNA modifications on cytosine”.
